Only some compounds are listed: those with a hit (about 3.7% of all), similar ones and a draw of the others.
tim23-1 inh = tim23-1 yeast growth inhibition; inhibition, % at 20 µM; actives 1.3% (n = 330,000); S. cerevisiae tim23-1 growth, BacTiter-Glo luminescence, 24 h; AID 463212;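 active = growth inhibition of the mutant yeast at or above 50%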;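 also: temperature-sensitive mutant grown at 25 °C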
TIM10 inh = growth inhibitors of TIM10 yeast strain; S. cerevisiae TIM10 strain growth, BacTiter-Glo luminescence, 24 h; actives 1.4% (n = 330,000); AID 463195; inhibition, % at 10 µM;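 active = inhibition of 40% or more at the single tested concentration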;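 also: wild-type TIM10 isogenic control strain grown at permissive 25 °C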
PfHsp90 yeast 2 = growth inhibition of yeast expressing Plasmodium Hsp90; AID 504621; actives 0.32% (n = 310,000); inhibition, % at 9.4 µM; S. cerevisiae expressing PfHsp90, BacTiter-Glo ATP, 48 h; yeast lacking PDR1 and PDR3 efflux regulators;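 active = every replicate shows inhibition above about 80%, whatever the replicate mean, limit read from the data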
NLRP3 yeast inh = blocks the NALP3 inflammasome reconstituted in yeast | Yeast reconstituted NLRP3/ASC/caspase-1, beta-gal luminescence, 24 h | actives 0.39% (n = 330,000) | inhibition, % at 10 µM;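 active = inhibition of 50% or more; inactive = inhibition below 50%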
tim10-1 inh = tim10-1 yeast growth inhibition; S. cerevisiae tim10-1 ts strain growth, BacTiter-Glo, 24 h; inhibition, % at 20 µM; actives 2.2% (n = 330,000);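 active = inhibition of at least 40%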;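 also: mutant grown at 25 °C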
tim23-1 conf = confirmation of tim23-1 mutant yeast growth inhibitors; shares compounds with tim23-1 inh; S. cerevisiae tim23-1 growth, BacTiter-Glo luminescence, 24 h; inhibition, % at 20 µM; actives 83% (n = 4,400); AID 463218;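 active = inhibition above about 39% in either of two replicate wells at 20 µM, limit read from the data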;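 also: temperature-sensitive tim23-1 mutant grown at 25 °C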
Each line names hits and unclear results; the compound was inactive in the other large screens (follow-up assays come after a bar, where shown).

O=C1C=C(c2cccc(Cl)c2O)C[C@@H](c2ccc(Cl)cc2)C1	tim23-1 inh 57 | tim23-1 conf 40
CN=C1S/C(=C\c2cccc(Cl)c2Cl)C(=O)N1C	tim23-1 inh 50 (no result: PfHsp90 yeast 2) | tim23-1 conf 60
O=S(=O)(CCSc1ccccn1)c1nc2ccccc2s1	tim23-1 inh 55 | tim23-1 conf 49
COc1ccc(Br)cc1-c1nc(CCl)cs1	tim23-1 inh 51 | tim23-1 conf 57
Cc1ccc(C(=O)Nc2nc(C(C)(C)C)cs2)s1	tim23-1 inh 52.1 | tim23-1 conf 42.5
Cc1ccc(N2C(=O)c3cccc4c([N+](=O)[O-])ccc(c34)C2=O)c2cccnc12	none
CC(=O)COc1cccc2ccc(/C=C/c3ccc(Br)s3)nc12	tim23-1 inh 55 | tim23-1 conf 45
CC(C)C1Cc2c(sc3[nH]c(=S)n(Cc4ccccc4)c(=O)c23)CO1 (stereo not drawn)	none
CCOC(=O)c1cccnc1SCC(=O)NCc1ccccc1	none
O=C(COC(=O)CNS(=O)(=O)c1cccc(F)c1)NCCc1ccccc1	none (no result: PfHsp90 yeast 2)
CCOc1ccccc1C(=O)N/N=C/c1coc2ccc(C)cc2c1=O	tim23-1 inh 63.7 | tim23-1 conf 65.7
Nc1nonc1C(=O)N/N=C/c1cc(Br)ccc1O	tim23-1 inh 52 | tim23-1 conf 56
O=C(CN1CCc2ccccc2C1)c1cccs1	none
C1=CC2C3C=CC(C3)C2C1 (stereo not drawn)	none
Cc1[nH]n(-c2ccccc2)c(=O)c1C(c1cccc([N+](=O)[O-])c1)c1c(C)[nH]n(-c2ccccc2)c1=O	tim23-1 inh 56.4 | tim23-1 conf 60.2
CC1(C)CC(=O)C(C2C3=C(CC(C)(C)CC3=O)Oc3ccccc32)C(=O)C1 (stereo not drawn)	none
CCCC(=O)NC(c1ccc(C(C)C)cc1)c1ccc2cccnc2c1O (stereo not drawn)	tim23-1 inh 56.8 | tim23-1 conf 62.8
CC(C)Oc1ccc(CSc2nnc3n(C)c(=O)c4c5c(sc4n23)CCCC5)cc1	none
Cc1ccc(-c2cc(-c3ccccc3)nc(N(C)N)n2)cc1	tim23-1 inh 56 | tim23-1 conf 53
Cc1cccc(-n2c(SCC(N)=O)nc3c(c2=O)C2(CCCC2)Cc2ccccc2-3)c1	tim23-1 inh 54 | tim23-1 conf 47
CCOc1cc(/C=C2\COc3ccccc3C2=O)cc(Br)c1OCC(=O)N(C)C	tim23-1 inh 50 | tim23-1 conf 57
O=C(c1ccco1)N1CCN(C(=O)N2c3ccccc3Sc3ccccc32)CC1	tim23-1 inh 56.0 | tim23-1 conf inactive
Cc1[nH][nH]c(=O)c1C(c1ccc(-c2cccc(Cl)c2)o1)c1c(C)[nH][nH]c1=O	tim23-1 inh 78.4 | tim23-1 conf 61.9
O=C(O)C1CC2CCC1CC2 (stereo not drawn)	none (no result: tim23-1 inh, TIM10 inh, NLRP3 yeast inh, tim10-1 inh)
c1ccc(-c2csc(Nc3ccccn3)n2)cc1	tim23-1 inh 50 | tim23-1 conf inactive
O=C(CNC(=O)C12CC3CC(CC(C3)C1)C2)OCc1ccc(F)cc1Cl	tim23-1 inh 52 | tim23-1 conf 60
COc1ccc(-c2noc(CSc3nc4ccccc4c(=O)n3-c3ccc(C)cc3)n2)cc1	none
Cn1c(N2CCN(C(=O)Nc3ccc(F)cc3)CC2)nc2ccccc21	none
CS(=O)(=O)Nc1ccc(C2=NN(C(=O)c3ccco3)C(c3ccco3)C2)cc1 (stereo not drawn)	none
COc1cc(NC(=O)CSc2nnc(C)s2)cc(OC)c1	none
O=C(Nc1ccc2nsnc2c1)c1cccs1	none
Cc1c(C(=O)N2CCc3ccccc32)oc2c1C(=O)CC(C)(C)C2	none (no result: tim23-1 inh, TIM10 inh, NLRP3 yeast inh, tim10-1 inh)
Cc1ccc(C(=O)Nc2ccc(N3CCN(C)CC3)cc2)cc1C	none
CSc1ccc(CCCCCCOC(=O)C(C)(C)C)cc1	none
COc1ccc(N=Cc2c(O)ccc3ccccc23)cc1	tim23-1 inh 57 | tim23-1 conf 57
Cc1nc(SCc2nc3cc(Cl)c(F)cc3[nH]2)c2oc3ccccc3c2n1	tim23-1 inh 56 | tim23-1 conf 50
COC(=O)C1=C(C)N(Cc2ccccc2)C(=S)N[C@H]1c1cccc(F)c1	tim23-1 inh 52 | tim23-1 conf inactive
O=C(N/N=C/c1coc2ccccc2c1=O)c1ccc(Cl)cc1	tim23-1 inh 53.8 | tim23-1 conf 42.8
CC(C)CN1C2CCCC1CC(NC(=S)NCc1ccco1)C2 (stereo not drawn)	none
N#C/C(=C\c1ccc(Cl)cc1)C(=O)NC1CC1	tim23-1 inh 56 | tim23-1 conf 52
COc1ccccc1NC(=O)C(C)Sc1nc2ccccc2c(=O)n1CC1CCCO1 (stereo not drawn)	none
O=C(NN1C(=O)c2cc(Br)ccc2NC1c1cc(Br)cc(Br)c1O)c1ccncc1 (stereo not drawn)	tim23-1 inh 68 | tim23-1 conf 74
C(=N\Nc1nc2ccccc2[nH]1)/c1ccccn1	none (no result: tim23-1 inh, TIM10 inh, NLRP3 yeast inh, tim10-1 inh)
O=C1OCCN1C(=O)[C@H]1[C@H](c2ccc(F)cc2)C(c2ccccc2)=NN1c1ccccc1	tim23-1 inh 72 (no result: NLRP3 yeast inh) | tim23-1 conf inactive
Cc1ccc(-n2c3nc(=O)[nH]c(=O)c-3cc3c(C)nn(-c4ccccc4)c32)c(C)c1	none
Cc1cccc(C(=O)NNC(=O)c2c(O)c3ccccc3n(C)c2=O)c1	tim23-1 inh 67 (no result: NLRP3 yeast inh) | tim23-1 conf inactive
CN(c1ccc(C(=O)Nc2ccc3c(c2)OCO3)cc1)S(C)(=O)=O	none
Cc1ccc(NC(=O)CSCC(=O)Nc2nnc(C3CC3)s2)cc1	none (no result: PfHsp90 yeast 2)
S=c1[nH]nc(-c2cccc(Cl)c2)n1Cc1ccccc1	none
O=C(/C=C1\NC2(CCCC2)Cc2ccccc21)C(=O)N/N=C/c1ccccc1O	none
CC(=O)/C(=N\Nc1ccccc1)Sc1cccc2cccnc12	none
Cc1sc2c(=O)n3c(nc2c1C(=O)NCCCN1CCOCC1)CCCCC3	none
O=C(N/N=C/c1ccccn1)c1ccc(Cl)c(Cl)c1	tim23-1 inh 62 | tim23-1 conf 49
Fc1ccc(OCc2nnc(SCCN3CCOCC3)o2)cc1	none
CCOc1ccc(-c2nc(CCl)cs2)cc1	none
CC1C/C(=C\c2ccccc2[N+](=O)[O-])c2nc3ccccc3c(C(=O)O)c2C1 (stereo not drawn)	none
O=C(COC(=O)c1nc(Cl)c(Cl)c(Cl)c1Cl)NCc1ccccc1	tim23-1 inh 59 (no result: PfHsp90 yeast 2) | tim23-1 conf 58
Cc1ccc(S(=O)(=O)N2CCN(C(C)CC(=O)O)CC2)cc1 (stereo not drawn)	none
O=C(NC(=S)NCc1ccccc1)c1ccc(Br)o1	tim23-1 inh 61.4 | tim23-1 conf inactive
COc1ccc(-c2ccc3nnc(SCC(=O)NCC4CCCO4)n3n2)cc1 (stereo not drawn)	none
Cc1ccc2occ(/C=N/NC(=O)c3ccccc3Br)c(=O)c2c1	tim23-1 inh 63.0 | tim23-1 conf 66.2
Cc1ccc(SCCC(=O)OC(C)C(=O)Nc2ccccc2)cc1 (stereo not drawn)	none (no result: PfHsp90 yeast 2)
C[C@@H]1C[C@H]2[C@@H]3CCC4=CC(=O)C=C[C@]4(C)[C@@]3(F)[C@@H](O)C[C@]2(C)[C@H]1C(=O)CO	none
CCOC(=O)c1nnc(-c2ccccc2)nc1Oc1ccccc1Cl	tim23-1 inh 53 (no result: PfHsp90 yeast 2) | tim23-1 conf 56
